PfHsp40 yeast = restores yeast growth despite PfHsp40 toxicity; S. cerevisiae expressing PfHsp40, growth rescue, ATP luminescence; growth rescue, % at 12.5 µM; 0.68% of 340,000 active; in the data active = growth rescue above about 28%, passing the limit was not always enough; inconclusive = no clear call, values can overlap the other calls;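 also: yeast W303a lacking pdr1 and pdr3 grown in galactose medium; growth measured after three days at 30 °C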
TcdB inh = TcdB glycohydrolase inhibition; AID 652162; inhibition, % at 9.99 µM; TcdB glycohydrolase enzymatic assay, plate reader; P18177; 0.24% of 350,000 active; in the data active = inhibition above about 10%
BH1578 lux ind = quorum light induction in luxS cqsA deficient V. cholerae | V. cholerae BH1578 lux reporter, luminescence, 6 h | 0.16% of 350,000 active | AID 588436 | activation, % at 18.7 µM; in the data active = activation mostly above about 9.7%, no sharp cut-off; inconclusive = no clear call, values can overlap the other calls; inactive = mostly below about 3.7%
Y pestis TopoI = Y. pestis Topo-I inhibition via cleavage products. 0.064% of 360,000 active. activity, % at 10 µM. Y. pestis Topo-I cleavage product accumulation, plate reader; in the data active = activity above about 50%, passing the limit was not always enough; inconclusive = no clear call, values can overlap the other calls
Mtb BioA inh = inhibitors of Mycobacterium tuberculosis BioA enzyme; inhibition, % at 9.99 µM; purified M. tuberculosis BioA enzyme, plate reader; 0.096% of 360,000 active; in the data active = inhibition above about 40%; inconclusive = no clear call, values can overlap the other calls
DUSP3 inh = blocks human VHR1 dual specificity phosphatase | recombinant VHR phosphatase, pNPP absorbance | inhibition, % at 13.3 µM | AID 1654 | 0.52% of 290,000 active | P51452; in the data active = inhibition above about 50%
The depositor's hits bear a star; i = inactive; ? = inconclusive; / = no result given. In the library only some 1.2% were active in any assay of this set; here they are far more common.

SMILES	PfHsp40 yeast	TcdB inh	BH1578 lux ind	Y pestis TopoI	Mtb BioA inh	DUSP3 inh
C=CCC[C@@H](Cc1ccc(F)cc1)C(=O)OC[C@@H]1CCCN1C(=O)[C@H](CC=C)CC(=O)N[C@H](CO)Cc1ccccc1	45.4*	1.7	-0.5	9.8	1.4	/
CNS(=O)(=O)c1cccc(C(=O)Nc2cccnc2)c1	-0.4	/	i	1.0	5.6	56.4*
CCOc1ccc(CC(=O)NCCc2cnc[nH]2)cc1	0.4	-1.1	-0.4	5.6	1.8	27.2
COc1cccc(/C=C/c2ccc3cccc(O)c3n2)c1OC	-1.2	0.3	-0.5	21.6	0.2	10.0
Cc1ccc(Sc2ccc(NC(=O)CCl)cc2)cc1C	456.8*	/	-0.3	10.8	/	-10.0
O=C(O)C(=Cc1ccncc1)c1cccc2ccccc12	/	0.4	-5.3	-1.7	-0.4	/
COc1ccc(C(=O)NC(C)c2nnc(SCC(=O)NC3CCCCC3)n2C)cc1 (stereo not drawn)	0.8	1.2	i	0.4	-2.1	13.0
CCOC(=O)c1ccc(N2C(=O)CC(N(C)CCc3ccc(OC)c(OC)c3)C2=O)cc1 (stereo not drawn)	557.8*	/	3.2	13.9	-0.4	-8.7
COc1ccc(-c2csc(NC(=O)CSc3nnnn3C)n2)c(OC)c1	-0.8	-3.5	-1.4	-3.8	1.6	/
O=C(C1CCC1)N1CCc2cc(S(=O)(=O)N3CCN(c4ccccn4)CC3)ccc21	0.7	/	2.8	55.0*	-1.4	-3.9
C[C@@H]1CN([C@@H](C)CO)C(=O)Cc2cc(NS(C)(=O)=O)ccc2O[C@H]1CN(C)C	/	-0.3	/	/	-5.0	/
COC(C(=O)NC1CC1)c1ccccc1 (stereo not drawn)	-0.8	-1.0	-0.2	-5.3	/	6.4
COc1ccc(CCCC(=O)NCCc2ccccc2)c(C)c1	40.1*	0.4	1.0	6.4	0.3	3.5
O=C(CN(C(=O)c1csnn1)c1ccc(F)c(Cl)c1)NC1CCCC1	-0.6	2.0	i	-0.7	0.8	34.4
CC(=O)Oc1cc2cccc(OC(C)=O)c(=O)c2c(OC(C)=O)c1OC(C)=O	158.1*	/	-0.5	-6.0	-0.2	20.6
Cc1ccc(C(=O)CC(=O)c2ccc(C(C)(C)C)cc2)cc1	36.3*	1.3	2.3	-3.7	-0.7	18.5
Cc1cccc(Oc2nc(-c3ccccn3)nc3ccccc23)c1	195.2*	1.2	-0.2	1.7	0.9	39.7
C/C(CC(=O)Nc1cccc2c1CCCC2)=N\NC(=O)COc1ccccc1	1.1	/	-0.2	3.7	-0.5	8.5
COc1ccc(/C=C(\NC(=O)c2cccs2)C(=O)NN)cc1OC	1.6	-3.7	-0.9	-7.4	-1.7	52.0*
CCn1c(CNC(=O)c2cccc(C)c2)nnc1SCC(=O)NC1=NCCS1	-1.6	-0.4	-1.2	0.3	1.6	52.0*
COc1cc(OC)cc(N(C(=O)CNC(=O)c2ccco2)C(C(=O)NCC2CCCO2)c2ccccc2)c1 (stereo not drawn)	-1.4	1.5	-0.4	10.4	1.3	58.5*
C[C@@H]1CN([C@H](C)CO)S(=O)(=O)c2ccc(-c3ccncc3)cc2O[C@@H]1CN(C)Cc1ccc(Oc2ccccc2)cc1	/	11.2*	/	/	-0.7	/
COc1ccc(CCNc2ccc(C(CC(N)=O)NC(=O)c3ccccc3)cc2[N+](=O)[O-])cc1 (stereo not drawn)	2.8	/	-1.0	9.0	-2.5	23.1
C/C(CC(=O)Nc1cc(C)ccn1)=N\NC(=O)c1cccc(F)c1	-1.2	-1.4	-0.5	-2.0	2.7	52.0*
Cc1cccc(CN2CCCN(Cc3ccc(Cl)cc3)S2(=O)=O)c1	10.7	0.1	2.2	57.1*	/	1.8
SMILES	PfHsp40 yeast	TcdB inh	BH1578 lux ind	Y pestis TopoI	Mtb BioA inh	DUSP3 inh
Oc1ccccc1-[n+]1c(-c2ccccc2)cc(-c2ccccc2)c(O)c1-c1ccccc1	42.2*	-0.8	-1.2	19.8	-2.3	/
CCCOc1ccc(C(=O)NNC(=S)NC(=O)c2ccco2)cc1	108.1*	1.1	-0.6	0.7	/	1.5
CCOc1ccc(NC(=O)CCc2c(C)noc2C)cc1OC	0.6	1.2	-0.2	4.1	0.2	/
Cc1ccsc1C(=O)NCc1ccc(Cl)cc1	/	0.2	i	7.9	-0.8	/
CCOc1ccccc1N1CCN(C(=O)c2cc(-c3cc(OC)ccc3OC)nc3ccccc23)CC1	31.0*	-1.1	i	37.3	-1.4	-13.9
Cc1nc(SCC(=O)N2CCNC2=O)c(C#N)c(C)c1C	/	12.7*	i	0.5	0.9	/
O=C(C1CCN(S(=O)(=O)c2cccc3cccnc23)CC1)N1CCc2ccccc21	0.0	/	7.7	19.1	0.0	54.9*
Fc1cccc(CCN2C(=S)NC[C@@H]2CC2CCCCC2)c1	122.3*	-5.9	i	51.9*	-1.6	27.1
O=C(Cc1nnc(NC(=O)Nc2ccc(Cl)cc2)s1)NCc1ccccc1	-0.9	0.2	-0.1	-4.3	/	0.1
O=C(Nc1ccc([N+](=O)[O-])cc1)Nc1ccc(Cl)cc1F	/	-0.2	-0.4	7.2	/	-3.4

Assay outcomes (PubChem)
